High-throughput results deposited in PubChem BioAssay by National Center for Advancing Translational Sciences (NCATS).
G9a block = blocks human histone lysine methyltransferase G9a. Q96KQ7. G9a H3K9 monomethylation, AlphaScreen, 2 h. Potency, µM (doses to about 102 µM), usual class: inhibitors. 350,000 tested, 8.8% active. AID 504332; also: nearly all actives have a fitted effect of over 75% in size
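G9a (20 nM) preincubated 15 min RT with compounds, then 500 nM biotinylated H3K9 peptide and 20 uM SAM added; 2 h RT reaction. Monomethyl-H3K9 product detected by AlphaScreen with anti-H3K9me1 antibody, streptavidin donor and anti-rabbit IgG acceptor beads.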
JMJD2A Tudor inh = blocks the human JMJD2A Tudor domain; O75164; AlphaScreen JMJD2A-Tudor / H3K4me3 peptide binding; 390,000 tested, 4.4% active; Potency, µM (series often up to 114 µM), actives largely listed as inhibitors; also: nearly all actives have a fitted effect of over 50% in size
HP1b chromo inh = HP1-beta chromodomain-methylated histone interaction inhibition | Potency, µM (series often up to 114 µM), usual class: inhibitors | 390,000 tested, 0.56% active | P83916 | AlphaScreen HP1-beta / biotin-H3K9me3 peptide binding; also: nearly all actives have a fitted effect of over 70% in size
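Compound inhibition of the preformed complex between 50 nM HP1-beta and 50 nM biotinylated H3K9me3 peptide was read by AlphaScreen. Buffer was PBS pH 7.4 with 0.01% Tween-20. Incubations ran 30 min at room temperature, with 10 ug/mL donor/acceptor beads.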
L3MBTL1 block = blocks human L3MBTL1; Q9Y468; AlphaScreen L3MBTL1–H3K9me1 peptide binding; Potency, µM (highest dose often 57.1 µM), usual class: inhibitors; 230,000 tested, 0.66% active; also: nearly all actives have a fitted effect of over 60% in size
Target sequence (Q9Y468 whole entry, looked up): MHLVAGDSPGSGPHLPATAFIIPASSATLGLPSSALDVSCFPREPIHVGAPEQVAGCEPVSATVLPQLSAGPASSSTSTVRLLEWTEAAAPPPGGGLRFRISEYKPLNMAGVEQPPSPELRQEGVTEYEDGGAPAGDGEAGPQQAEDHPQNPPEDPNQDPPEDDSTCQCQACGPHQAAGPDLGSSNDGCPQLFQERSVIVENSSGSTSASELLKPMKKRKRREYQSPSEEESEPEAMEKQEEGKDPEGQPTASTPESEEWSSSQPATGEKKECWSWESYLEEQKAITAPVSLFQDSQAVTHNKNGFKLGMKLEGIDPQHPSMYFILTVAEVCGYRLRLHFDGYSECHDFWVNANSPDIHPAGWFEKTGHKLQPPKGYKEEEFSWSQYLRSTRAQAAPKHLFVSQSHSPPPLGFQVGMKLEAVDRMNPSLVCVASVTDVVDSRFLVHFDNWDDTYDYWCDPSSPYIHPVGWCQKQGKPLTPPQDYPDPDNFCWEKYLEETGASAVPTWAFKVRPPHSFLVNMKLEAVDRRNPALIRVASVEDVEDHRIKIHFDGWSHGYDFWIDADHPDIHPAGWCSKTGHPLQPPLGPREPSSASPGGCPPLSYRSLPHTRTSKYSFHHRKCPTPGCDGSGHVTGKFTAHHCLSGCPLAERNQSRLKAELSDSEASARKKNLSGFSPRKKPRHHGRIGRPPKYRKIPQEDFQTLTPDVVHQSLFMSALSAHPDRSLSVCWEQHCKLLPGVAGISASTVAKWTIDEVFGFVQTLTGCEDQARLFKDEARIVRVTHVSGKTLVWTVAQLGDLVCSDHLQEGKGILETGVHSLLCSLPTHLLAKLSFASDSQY
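Displacement of a biotinylated histone H3(1-15) peptide monomethylated at Lys9 (75 nM) from L3MBTL1 (50 nM) was measured by AlphaScreen after a 30 min room-temperature compound incubation; cefsulodin titration served as intraplate control.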
BAZ2B inh = BAZ2B (human) inhibition; Q9UIF8; AlphaScreen BAZ2B-H3K14Ac peptide displacement; Potency, µM (highest dose often 114 µM), usual class: inhibitors; 360,000 tested, 4.4% active; AID 504333; also: nearly all actives have a fitted effect of over 60% in size
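BAZ2B 50 nM plus b-H3(5-23)K14Ac 50 nM, PBS pH 7.4/0.01% Tween-20, 30 min RT; compound added (max 110 uM), 30 min RT; streptavidin donor/Ni-chelate acceptor beads 10 ug/mL final, 20 min dark; AlphaScreen read.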
Numbers stand for hits; 0 = inactive; ? = inconclusive; - = no result shown; [ ] = remark or other dose. Compounds with a hit are over-represented: about 11% of the library has one in this group of screens. Calls follow the shape of the dose curve; as a rule, active = well fitted inhibition curve with a large enough effect; inconclusive = small, poorly fitted or top-dose-only effect; inactive = no such curve, though single readings can be large or run the other way.

SMILES	G9a block	JMJD2A Tudor inh	HP1b chromo inh	L3MBTL1 block	BAZ2B inh
CC(C)C[C@@H](CNCC(=O)[C@H](C)NC(=O)c1[nH]cnc1C(=O)N[C@@H](C)CN)NC(=O)c1nc[nH]c1C(=O)N[C@@H](Cc1ccccc1)C(=O)O	-	79µM	0	-	-
COC(=O)/C=C1\C(=O)N(c2nc3ccccc3s2)C(=S)N1c1ccc(F)cc1	71µM	0	0	-	0
O=C(O)CNc1cccc(-c2nn3c(=O)cc(N4CCNCC4)nc3s2)c1	-	0	-	-	-
c1ccc(Nc2scc(-c3ccccc3)[n+]2Cc2ccco2)cc1	16µM	?	?	?	-
COc1ccc(N2CCN(C(c3ccccc3)c3nnnn3C(C)C)CC2)cc1 (centres undefined)	-	?	0	-	-
COc1ccc(C(=O)NCC(c2cccnc2)N2CCc3ccccc32)cc1OC (centres undefined)	0	0	0	-	0
CCOC(=O)C(=O)Nc1sc(C(=O)N(CC)CC)c(C)c1C#N	50µM	0	0	0	0
c1ccc2[nH]c(SN3CCOCC3)nc2c1	?	-	-	0	20µM
Cc1ccc2[nH]c(=O)c(C(c3nnnn3CC3CCCO3)N3CCCc4ccccc43)cc2c1 (centres undefined)	50µM	?	0	0	?
Cc1ccc(NC(=S)N2CCOCC2)cc1	0	0	0	0	0
COc1cc(OC)cc(C(=O)N[C@H](C(=O)Nc2nc3ccc(S(C)(=O)=O)cc3s2)C(C)C)c1	39.8µM	0	0	-	0
CCCS(=O)(=O)NCc1cn2c(C)csc2n1	56µM	0	0	0	0
Cc1ccc(-c2noc(-c3nnn(CC(=O)Nc4ccc(C)c(Cl)c4)c3N)n2)cc1	0	0	0	-	0
CN(C)CCn1c2c(c(SCC(=O)Nc3cccc4ccccc34)nc1=O)CCC2	0[0.501 µM]	0	0	0	0
Fc1ccccc1/C=N/n1c(C2CCCCC2)n[nH]c1=S	25µM	40µM	0	-	0
CN1CCN(c2ccnc(-c3ccoc3)n2)CC1	0[0.501 µM]	-	-	-	-
COc1ccccc1CCn1c(=O)c(-c2cccc(Cl)c2)nc2cncnc21	0[0.501 µM]	-	-	-	-
Cc1ccc2oc(=O)c3cc(C(=O)NCCN4CCN(C)CC4)sc3c2c1	0	0	0	35µM	0
CC[n+]1ccccc1/C=C1\Sc2ccc(C)cc2N1C	0[0.501 µM]	?	0	-	?
CN(CC(=O)Nc1c(Cl)cccc1Cl)C(=O)CCc1nc2sc3c(c2c(=O)[nH]1)CCCC3	0[0.501 µM]	0	0	?	?
Cc1cc(NC(=O)CN2CCC(C)CC2)no1	3.5µM	5µM	?	0	-
CCc1ccc(NC(=O)CSc2ccc(-c3ccco3)nn2)cc1	?	?	0	-	0
CCOC(=O)c1c(NC(=O)/C=C/c2ccccc2)sc2c1CCCC2	0	0	0	-	0
Cn1cccc1C(=O)Nc1nc(-c2ccccn2)cs1	-	56.2µM	?	31.6µM	17.8µM
CCSc1nnc(NC(=O)c2cccnc2Cl)s1	0	0	0	0	0
SMILES	G9a block	JMJD2A Tudor inh	HP1b chromo inh	L3MBTL1 block	BAZ2B inh
O=C1ON=C(c2ccccc2)/C1=C/c1ccc(O)cc1	50µM	0	0	0	0
Cc1ccc(S(=O)(=O)N2CCOCC2)cc1C(=O)Nc1nc(-c2ccccn2)cs1	-	40µM	?	?	-
COc1ccc(N2C(=O)CC(Nc3ccc(C)cc3)C2=O)cc1 (centres undefined)	0	0	0	-	0
NC(=O)[C@@H]1CCNc2c(I)cc([N+](=O)[O-])cc2C(=O)N[C@@H](CO)C(=O)N[C@@H](Cc2ccc(O)cc2)C(=O)N1	10µM	-	-	0	79µM
CC(=O)N1CCN(c2cc3c(cc2F)c(=O)c(C(=O)O)cn3C2CC2)CC1	50µM	0	0	0	0
O=C1COc2ccc(C(=O)COC(=O)c3ccc(Cl)cc3[N+](=O)[O-])cc2N1	45µM	0	0	0	0
Clc1ccc(OCCOCCOc2cccc3cccnc23)c(Br)c1	0	0	0	0	0
COc1cc(C(=O)NNC(=O)c2ccco2)cc(OC)c1OC	0	0	0	-	0
CCOC(=O)c1c(/C=N/Nc2ccccc2)c2sc(C)cc2n1C	?	-	-	0	?
Cc1cccc(C)c1NC(=O)N1C(C(=O)O)CSC1C(=O)O (centres undefined)	?	17.8µM	0	0	?
S=c1[nH]nc(-c2cnccn2)n1-c1ccccc1	?	32µM	0	-	?
O=C(Nc1ccc(Br)cc1)c1cccc(C(=O)Nc2ccc(Br)cc2)c1	0	0	0	-	0
Cc1c(NC=C(C#N)C#N)c(=O)n(-c2ccccc2)n1C	0[0.501 µM]	0	0	0	0
COc1cc(OC)cc(-n2c(=O)c3ccccc3n(Cc3ccccc3C#N)c2=O)c1	0	0	0	-	?
COc1ccc(S(=O)(=O)N2CCN(CC(=O)Nc3ccc(Cl)c(C(F)(F)F)c3)CC2)cc1	0	0	0	-	0
Cc1cc(=O)n(CNC(=O)c2ccccc2)c(=S)[nH]1	0[12.7 µM]	56µM	0	-	0
CCOc1ccc(N(CC)S(=O)(=O)N2CCCC(C(=O)Nc3ccc(NC(C)=O)cc3)C2)cc1 (centres undefined)	0	0	0	-	0
